Laboratory results: PubChem BioAssay (NCI)
About 83,000 compounds went through this panel and 20% of them were active in at least one assay; those are over-represented in the sample as a whole.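 96-well plates, one dose, 48 hours. Percent growth reported; active if below 10.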 Unmarked numbers belong to inactive results. The source made the active and inactive calls.

Columns and labels:
Assay in all cases: NCI-60 one-dose screen, 48 h (100 = growth as untreated, 0 = no growth, -100 = all killed)
Details in all cases: 10 µM
[1] = tested on: HCT-15 colon
[2] = tested on: HT29 colon
[3] = tested on: SNB-75 CNS
[4] = tested on: SNB-19 CNS
[5] = tested on: U251 CNS
[6] = tested on: PC-3 prostate
[7] = tested on: SK-MEL-5 melanoma
[8] = tested on: UACC-62 melanoma
[9] = tested on: SK-MEL-28 melanoma
[10] = tested on: SK-MEL-2 melanoma
[11] = tested on: SN12C renal
[12] = tested on: UO-31 renal
[13] = tested on: TK-10 renal
[14] = tested on: ACHN renal
[15] = tested on: CAKI-1 renal
[16] = tested on: CCRF-CEM leukemia
[17] = tested on: MOLT-4 leukemia
[18] = tested on: LOX IMVI melanoma
[19] = tested on: EKVX NSCLC
[20] = tested on: A498 renal

| Structure (SMILES) | growth [1] | growth [2] | growth [3] | growth [4] | growth [5] | growth [6] | growth [7] | growth [8] | growth [9] | growth [10] | growth [11] | growth [12] | growth [13] | growth [14] | growth [15] | growth [16] | growth [17] | growth [18] | growth [19] | growth [20] |
| --- | --- | --- | --- | --- | --- | --- | --- | --- | --- | --- | --- | --- | --- | --- | --- | --- | --- | --- | --- | --- |
| Cc1nc(Nc2nc3ccccc3o2)nc(-c2cccc([N+](=O)[O-])c2)c1C(=O)Nc1ccc(F)c(Cl)c1 | 15.5% | 6.31% (active) | 17.8% | 11.7% | 3.14% (active) | 6.84% (active) | 0.624% (active) | 17.1% | 13.2% | -33.7% (active) | 7.04% (active) | 11.3% | 8.62% (active) | 12.9% | 9.69% (active) | 22.8% | -23.7% (active) |  |  |  |
| C=C1C(=O)O[C@H]2[C@H]1CC/C(COC(=O)OCCCCCOC(=O)OC/C1=C/CC[C@@]3(C)O[C@H]3[C@H]3OC(=O)C(=C)[C@@H]3CC1)=C\CC[C@@]1(C)O[C@@H]21 | -87.7% (active) | -85.6% (active) | 80.3% | 25.7% | 4.2% (active) | -25.9% (active) |  | -26.4% (active) | -11% (active) | -30% (active) |  | -54.9% (active) | -87.6% (active) | -65.7% (active) | -68.5% (active) | 1.79% (active) | -7.49% (active) | -90.1% (active) | -4.3% (active) | -34.2% (active) |
| O=C(NCc1cn(Cc2cccc(Oc3ccccc3)c2)nn1)c1cccnc1Nc1ccccc1 | 30.7% | 47.8% | 54.2% | 67.1% | 42.2% | 44.5% |  | 53.5% | 47.8% | 55.1% | 50.2% | 54.4% | 85.2% | 54.5% | 48.1% |  | 38% | 45.1% | 58.7% | 19.7% |
| Cc1cc(Cl)ccc1Nc1nc(C(F)(F)F)ccc1C(=O)N/N=C/c1ccccc1Cl | 22.9% | 14.7% | 37.9% | 29.5% | 22.5% | 8.2% (active) | -54.4% (active) | -4.83% (active) | 37.2% | 19.2% | 19.6% |  | 19% | 16% | 5.28% (active) | 14.7% | 41.2% |  |  | 21.8% |
| CCN(CC)CCCOC(=O)Nc1ccccc1Cl | 111% | 103% | 120% | 104% | 107% | 96.1% |  | 109% | 116% | 101% | 102% | 91.7% | 98.9% | 108% | 104% | 88.4% | 98% | 97.6% | 108% | 97.7% |
| Cc1ccc(NS(=O)(=O)c2ccccc2)c(NS(=O)(=O)c2ccccc2)c1 | 104% | 102% | 90.5% | 95.2% | 98.6% | 94.6% |  | 87.9% | 116% | 98.6% | 90.4% | 69.4% | 112% | 94.3% | 93.2% |  | 105% | 94.5% | 93.8% | 115% |
| CCOC(=O)C(=O)Cc1cccnn1 | 102% | 101% | 78% | 102% | 96.8% |  | 108% | 99.7% | 108% | 103% | 99.9% | 82.9% | 101% | 103% | 103% | 91.7% | 93.4% | 99.5% | 111% | 113% |
| COc1cc([C@@H]2c3cc4c(cc3[C@H](SC(=N)N)[C@H]3COC(=O)[C@H]23)OCO4)cc(OC)c1OC | 11.8% | 8.38% (active) | 30.1% | 37.4% | 23.2% | 19.5% |  | 62.2% | 63.7% | 30.8% | 27.3% | 29.3% | 72.4% | 26.3% | 5.13% (active) | 4.96% (active) | 26% | 16.5% | 33.2% | 48.2% |
| N=C(N)c1ccc(-c2ccc(-c3ccccc3)s2)cc1F | -77.1% (active) | -89.8% (active) | -92.4% (active) | -75.9% (active) | -94.5% (active) | -88% (active) |  | -93.1% (active) | -96.2% (active) | -83.8% (active) | -83.6% (active) | -91.2% (active) | -95% (active) | -98.3% (active) | -81.3% (active) | -60.9% (active) | -75.5% (active) | -81.4% (active) |  | -88.6% (active) |
| COc1cc(-c2nc3ccccc3[nH]2)ccc1OCC(=O)N=Nc1c(O)[nH]c2ccccc12 | 99.4% | 91.5% | 98.1% | 98.4% | 32.1% | 64% |  | 94.9% | 101% | 103% | 83.2% | 89.3% |  | 101% | 94.2% | -25.3% (active) | 65.9% | 83.4% |  | 95.2% |
| COc1ccc(S(=O)(=O)Nc2ccc(OCc3nnc(-c4ccc(Cl)cc4)o3)c(F)c2)cc1 | 65.5% | 83.7% | 67.1% | 65.8% | 68.4% | 52.3% |  | 42.4% | 83.8% | 40.6% | 68.1% | 51.3% | 57.6% | 56.6% | 54.6% | 54.5% | 36% | 52.7% |  |  |
| N/C(=N\O)c1cn(C2OC(CO)C(O)C2O)c2ncnc(N)c12 (stereo unspecified) | 7.46% (active) | 7.04% (active) | -7.06% (active) | 16.5% | 10.7% | 4.66% (active) |  | -68.2% (active) | -53.3% (active) | -41.5% (active) | 3.58% (active) |  | -0.402% (active) | 11.6% | 3.33% (active) | -10.4% (active) | -27.7% (active) | -63.2% (active) |  | -56.3% (active) |
| Nc1nsc(C(=O)c2ccc(O)cc2)n1 | 102% | 106% | 101% | 103% | 93.5% | 76.1% |  | 89% | 100% | 102% |  |  | 108% | 91.1% | 92% | 89.8% | 110% | 89.3% | 97.9% | 115% |
| CC1(C)CNC(=O)N1 | 98.8% | 94.6% | 94.4% | 103% | 97.4% | 93.3% |  | 95.9% | 114% | 98.8% |  | 87.7% | 97.7% | 110% | 97.1% | 95.4% | 101% | 107% | 96% | 95.5% |
| CC(C)/C(=N/O)c1ccccc1 | 110% | 97.4% | 94.5% | 102% | 112% | 102% |  | 107% | 113% | 101% | 102% | 93.8% | 104% | 107% | 107% | 103% | 94% | 94.5% | 102% | 113% |
| CCOC(=O)Nc1ccc2c(c1)C(=O)N(CC)c1ccccc1O2 | 14.4% | -3.19% (active) | 27.3% | 31.7% | 18.7% | 33.8% |  | 21.5% | 63.4% | 14.6% |  | 53.7% | 74.8% | 35.6% | 31.1% | 13.5% | 14.5% | 15.1% | 32.8% | -4.82% (active) |
| Nc1ccc2c(c1)Cc1cc(N)c(Cl)cc1-2 | 100% | 101% | 86.7% | 92.9% | 93.2% | 95.7% |  | 83.9% | 103% | 102% | 89.8% | 52.6% | 115% | 98.5% | 94.1% | 79.8% | 90% | 104% | 57.2% | 118% |
| COc1ccc(/C(CS(=O)(=O)c2ccccc2)=N\O)cc1 | 99.4% | 106% | 87% | 101% | 93.9% | 104% |  | 95.1% | 100% | 113% | 96.9% | 104% | 92.5% | 109% | 101% |  | 98.4% | 111% |  |  |
